Inconclusive results are not listed. A call without a number means that no potency is given here. Activity calls are given as the source filed them. Calls come from the whole dose curve; as a rule, active = well fitted curve in the direction sought with a large enough effect in the repeat runs; inconclusive = weak or mixed curves; inactive = no such curve, though single readings can be large; an effect the other way counts as inactive or inconclusive.
Legend:
[1] = target: Cytochrome P450 2D6 (Homo sapiens) (UniProt P10635); assay: Cytochrome P450 Family 2 Subfamily D Member 6 (CYP2D6) small molecule antagonists: luciferase reporter qHTS assay (AID 1671196); note: nearly all actives have a fitted effect of over 50% in size; note: potency is the fitted concentration of half-maximal effect
In short: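 Cell-free P450-Glo system: CYP2D6 with proluciferin substrate was pre-incubated with compound for 10 min, then reacted with NADPH regeneration for 1 h at room temperature. Luciferin product was detected after 20 min, and data were reported as relative luminescence units.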

[2] = target: Cytochrome P450 2C19 (Homo sapiens) (UniProt P33261); assay: Cytochrome P450 Family 2 Subfamily C Member 19 (CYP2C19) small molecule antagonists: luciferase reporter qHTS assay (AID 1671197); note: nearly all actives have a fitted effect of over 65% in size; note: potency is the fitted concentration of half-maximal effect
In short: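 Inhibition of CYP2C19 was scored from loss of luminescence in a P450-Glo proluciferin substrate assay, NADPH-started and run 1 h at 37C, with ketoconazole as positive control.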

[3] = target: Cytochrome P450 2C9 (Homo sapiens) (UniProt P11712); assay: Cytochrome P450 Family 2 Subfamily C Member 9 (CYP2C9) small molecule antagonists: luciferase reporter qHTS assay (AID 1671198); note: nearly all actives have a fitted effect of over 50% in size; note: potency is the fitted concentration of half-maximal effect
In short: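 CYP2C9 activity was measured with a P450-Glo proluciferin substrate. Enzyme–substrate mix was held with compound for 10 min at room temperature, then NADPH regeneration solution was added for 1 h at 37C. Luciferin product was read as luminescence.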

[4] = target: Cytochrome P450 1A2 (Homo sapiens) (UniProt P05177); assay: Cytochrome P450 Family 1 Subfamily A Member 2 (CYP1A2) small molecule antagonists: luciferase reporter qHTS assay (AID 1671199); note: nearly all actives have a fitted effect of over 50% in size; note: potency is the fitted concentration of half-maximal effect
In short: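 P450-Glo CYP1A2 enzyme–proluciferin substrate mix with compound 10 min at room temperature, then NADPH regeneration 1 h at room temperature. Luciferin detection reagent added, luminescence read after 20 min; furafylline positive control.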

[5] = target: Voltage-gated inwardly rectifying potassium channel KCNH2 (Homo sapiens) (UniProt Q12809); assay: Human Ether-a-go-go-Related Gene (hERG) channel small molecule antagonists: fluorescence cell-based qHTS assay (AID 1671200);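 note: hERG-expressing U2OS cells given a thallium stimulus after FluxOR II dye loading; series mostly up to about 77 µM; nearly all actives have a fitted effect of over 50% in size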
In short: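 Measured: Tl+ flux via fluorescence (480/540 nm) in hERG-expressing U2OS cells after 1 h dye loading at room temperature.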

[6] = target: Cytochrome P450 3A4 (Homo sapiens) (UniProt P08684); assay: Cytochrome P450 Family 3 Subfamily A Member 4 (CYP3A4) small molecule antagonists: luciferase reporter qHTS assay (AID 1671201); note: nearly all actives have a fitted effect of over 50% in size; note: potency is the fitted concentration of half-maximal effect
In short: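 Setup: enzyme-substrate mix, compound pin transfer, 10 min RT. Reaction: NADPH regeneration solution, 1 h RT. Readout: detection reagent stops turnover, luminescence measured after 20 min, expressed in relative luminescence units.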

Cytochrome P450 2D6 (Homo sapiens), sequence (P10635 whole entry, looked up): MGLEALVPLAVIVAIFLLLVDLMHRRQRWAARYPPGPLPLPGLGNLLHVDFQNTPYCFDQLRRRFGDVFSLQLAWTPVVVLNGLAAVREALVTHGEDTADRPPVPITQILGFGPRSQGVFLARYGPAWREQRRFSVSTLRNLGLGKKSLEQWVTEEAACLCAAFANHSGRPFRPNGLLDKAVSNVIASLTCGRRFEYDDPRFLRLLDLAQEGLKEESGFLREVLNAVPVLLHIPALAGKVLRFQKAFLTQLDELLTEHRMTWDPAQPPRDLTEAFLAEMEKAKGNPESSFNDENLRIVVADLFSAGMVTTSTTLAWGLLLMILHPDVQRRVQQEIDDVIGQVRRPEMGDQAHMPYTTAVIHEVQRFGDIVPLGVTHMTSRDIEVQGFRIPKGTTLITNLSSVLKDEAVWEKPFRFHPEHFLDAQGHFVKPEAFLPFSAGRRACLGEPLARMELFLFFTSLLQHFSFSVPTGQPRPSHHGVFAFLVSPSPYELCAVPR
Cytochrome P450 2C9 (Homo sapiens), sequence (P11712 whole entry, looked up): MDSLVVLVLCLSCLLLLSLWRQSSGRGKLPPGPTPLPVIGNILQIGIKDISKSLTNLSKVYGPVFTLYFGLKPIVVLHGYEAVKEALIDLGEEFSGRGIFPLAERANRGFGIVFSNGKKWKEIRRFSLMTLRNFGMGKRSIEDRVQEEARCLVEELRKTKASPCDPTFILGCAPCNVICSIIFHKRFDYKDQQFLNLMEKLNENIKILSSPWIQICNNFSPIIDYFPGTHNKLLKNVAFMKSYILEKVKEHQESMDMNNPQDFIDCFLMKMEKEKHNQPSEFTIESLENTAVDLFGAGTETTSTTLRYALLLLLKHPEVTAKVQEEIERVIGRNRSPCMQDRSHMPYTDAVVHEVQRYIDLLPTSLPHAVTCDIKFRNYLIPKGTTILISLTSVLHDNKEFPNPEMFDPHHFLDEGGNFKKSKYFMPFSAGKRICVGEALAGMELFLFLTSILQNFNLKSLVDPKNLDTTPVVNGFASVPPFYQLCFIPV
Voltage-gated inwardly rectifying potassium channel KCNH2 (Homo sapiens), sequence (Q12809 whole entry, looked up): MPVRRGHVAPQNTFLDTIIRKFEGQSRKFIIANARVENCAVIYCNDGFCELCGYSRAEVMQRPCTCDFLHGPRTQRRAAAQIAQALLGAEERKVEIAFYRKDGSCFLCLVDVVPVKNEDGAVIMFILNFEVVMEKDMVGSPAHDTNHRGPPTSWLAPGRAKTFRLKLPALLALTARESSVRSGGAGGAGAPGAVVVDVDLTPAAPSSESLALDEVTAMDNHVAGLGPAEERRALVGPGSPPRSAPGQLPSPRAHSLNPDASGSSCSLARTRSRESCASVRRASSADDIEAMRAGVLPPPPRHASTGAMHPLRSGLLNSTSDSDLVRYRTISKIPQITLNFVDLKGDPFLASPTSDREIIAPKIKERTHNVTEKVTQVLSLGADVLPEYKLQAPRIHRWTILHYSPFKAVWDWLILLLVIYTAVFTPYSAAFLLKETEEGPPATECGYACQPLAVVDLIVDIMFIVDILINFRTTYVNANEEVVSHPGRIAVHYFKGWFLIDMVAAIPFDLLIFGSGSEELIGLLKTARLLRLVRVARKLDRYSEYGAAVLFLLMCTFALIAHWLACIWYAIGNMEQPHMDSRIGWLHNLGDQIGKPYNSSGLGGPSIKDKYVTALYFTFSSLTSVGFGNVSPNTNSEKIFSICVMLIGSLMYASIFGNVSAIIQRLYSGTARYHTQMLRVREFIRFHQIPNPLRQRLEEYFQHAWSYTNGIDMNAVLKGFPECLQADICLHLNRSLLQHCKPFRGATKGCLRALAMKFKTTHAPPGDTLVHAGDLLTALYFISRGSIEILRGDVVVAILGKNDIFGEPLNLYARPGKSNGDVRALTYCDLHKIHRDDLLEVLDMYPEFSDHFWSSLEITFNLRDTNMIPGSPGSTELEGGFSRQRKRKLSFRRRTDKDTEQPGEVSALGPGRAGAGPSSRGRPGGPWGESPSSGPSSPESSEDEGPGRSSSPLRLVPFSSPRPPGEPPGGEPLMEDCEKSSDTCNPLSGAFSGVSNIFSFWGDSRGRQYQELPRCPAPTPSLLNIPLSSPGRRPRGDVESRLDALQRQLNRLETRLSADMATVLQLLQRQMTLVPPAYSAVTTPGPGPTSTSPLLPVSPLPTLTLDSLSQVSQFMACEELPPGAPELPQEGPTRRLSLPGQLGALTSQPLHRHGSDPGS
Cytochrome P450 3A4 (Homo sapiens), sequence (P08684 whole entry, looked up): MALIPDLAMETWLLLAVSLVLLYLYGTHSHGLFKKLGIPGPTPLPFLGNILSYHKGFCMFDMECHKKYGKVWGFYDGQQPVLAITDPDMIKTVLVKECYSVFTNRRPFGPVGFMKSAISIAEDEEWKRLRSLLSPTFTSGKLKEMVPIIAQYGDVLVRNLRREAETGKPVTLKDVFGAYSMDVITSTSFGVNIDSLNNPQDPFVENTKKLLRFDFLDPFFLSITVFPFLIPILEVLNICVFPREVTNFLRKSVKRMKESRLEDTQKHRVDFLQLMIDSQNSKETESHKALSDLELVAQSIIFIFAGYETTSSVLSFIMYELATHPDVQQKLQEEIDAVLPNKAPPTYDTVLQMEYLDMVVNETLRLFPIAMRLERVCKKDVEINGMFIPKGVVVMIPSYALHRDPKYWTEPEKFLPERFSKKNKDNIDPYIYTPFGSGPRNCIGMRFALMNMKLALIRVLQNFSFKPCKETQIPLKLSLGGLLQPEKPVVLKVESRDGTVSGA
Cytochrome P450 1A2 (Homo sapiens), sequence (P05177 whole entry, looked up): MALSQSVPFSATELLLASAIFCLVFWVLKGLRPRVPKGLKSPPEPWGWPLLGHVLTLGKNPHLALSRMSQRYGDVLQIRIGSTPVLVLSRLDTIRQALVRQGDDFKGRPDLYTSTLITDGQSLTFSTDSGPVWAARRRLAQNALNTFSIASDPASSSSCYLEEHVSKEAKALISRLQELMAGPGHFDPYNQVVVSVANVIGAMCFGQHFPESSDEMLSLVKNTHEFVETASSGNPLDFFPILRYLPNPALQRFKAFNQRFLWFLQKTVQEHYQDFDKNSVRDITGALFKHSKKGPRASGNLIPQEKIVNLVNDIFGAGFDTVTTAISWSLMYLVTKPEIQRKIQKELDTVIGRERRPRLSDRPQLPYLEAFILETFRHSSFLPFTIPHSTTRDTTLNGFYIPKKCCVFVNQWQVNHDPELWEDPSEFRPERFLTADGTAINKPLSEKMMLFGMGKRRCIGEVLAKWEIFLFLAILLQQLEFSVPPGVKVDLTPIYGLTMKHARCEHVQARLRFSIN
Cytochrome P450 2C19 (Homo sapiens), sequence (P33261 whole entry, looked up): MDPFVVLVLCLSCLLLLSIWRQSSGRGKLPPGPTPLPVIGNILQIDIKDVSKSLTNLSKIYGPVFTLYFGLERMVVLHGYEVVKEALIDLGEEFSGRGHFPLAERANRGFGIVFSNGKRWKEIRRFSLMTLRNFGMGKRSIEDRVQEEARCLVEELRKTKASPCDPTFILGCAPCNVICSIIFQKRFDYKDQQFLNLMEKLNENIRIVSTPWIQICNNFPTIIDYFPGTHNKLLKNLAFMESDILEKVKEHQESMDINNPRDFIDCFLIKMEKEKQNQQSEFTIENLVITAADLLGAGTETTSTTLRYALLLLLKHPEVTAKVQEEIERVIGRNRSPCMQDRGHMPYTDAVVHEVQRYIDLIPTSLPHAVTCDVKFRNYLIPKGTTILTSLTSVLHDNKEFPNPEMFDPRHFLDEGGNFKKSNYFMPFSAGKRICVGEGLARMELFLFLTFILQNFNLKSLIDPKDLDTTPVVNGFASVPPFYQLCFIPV

SMILES | Potency [1] | Potency [2] | Potency [3] | Potency [4] | Potency [5] | Potency [6]
C=CC(=O)OCCCCCCCCCC | inactive | inactive | inactive | inactive | inactive | inactive
COc1ccnc2c1CCCCC2S(=O)c1nc2ccccc2[nH]1 (centres undefined) | 0.436 µM (active) | 8.71 µM (active) | 12.3 µM (active) | 13.8 µM (active) | inactive | 
CCOC(C)OCC | inactive | 69 µM (active) | inactive | inactive | inactive | inactive
c1ccc(CCNc2nc(-c3ccccc3)cs2)cc1 | 17.4 µM (active) | 2.75 µM (active) | 6.92 µM (active) | 2.29 µM (active) | inactive | 
Cc1ccc(NC(=O)c2ccc(CN3CCN(C)CC3)cc2)cc1Nc1nccc(-c2cccnc2)n1 | inactive | inactive | inactive | inactive |  | 
CC(C)(C)NCC(O)COc1ccc(NC(=O)NC2CCCCC2)cc1 (centres undefined) | inactive | inactive | inactive | inactive | inactive | inactive
CCCN(C1CCN(C(=O)C2CCNCC2)CC1)[C@@H]1CCc2ccc(OC)cc2C1 | 10 µM (active) | inactive | inactive | inactive |  | 
Cc1c(Cl)cccc1[N+](=O)[O-] | inactive | inactive | inactive | inactive | inactive | inactive
CCCC(=O)OCc1ccccc1 | inactive | inactive | inactive | inactive | inactive | inactive
O=C(O)c1cccc(C(=O)O)c1C(=O)O | 40.3 µM (active) | 71.7 µM (active) | inactive | inactive | inactive | inactive
CCc1ccc(C(=O)C(C)CN2CCCCC2)cc1 (centres undefined) | 0.49 µM (active) | 4.9 µM (active) | inactive | inactive | inactive | inactive
Cc1ccc2ccccc2c1[N+](=O)[O-] | inactive | 79.6 µM (active) | inactive | 2.52 µM (active) | inactive | 
CCCCCCOC(=O)c1ccccc1 | inactive | inactive | inactive | 20 µM (active) | inactive | inactive
Nc1ccc(F)cc1F | inactive | inactive | inactive | inactive | inactive | inactive
OCCCO | inactive | inactive | inactive | inactive | inactive | inactive
CCOc1ccc2c(c1)C(C)CC(C)(C)N2 (centres undefined) | 11.2 µM (active) | 1.26 µM (active) | 14.2 µM (active) | 35.6 µM (active) | inactive | 7.96 µM (active)
CCCCOc1ccc(N)cc1 | 39.9 µM (active) | 28.3 µM (active) | 39.9 µM (active) | 11.2 µM (active) | inactive | 
CC(C)(C)N | inactive | inactive | inactive | inactive | inactive | inactive
CCCC1CCCC(=O)O1 (centres undefined) | inactive | inactive | 39.9 µM (active) | inactive | inactive | 39.9 µM (active)
CC1=C(C)C(=O)C(CCCCC#CCCCC#CCO)=C(C)C1=O | 15.5 µM (active) | 11 µM (active) | 6.92 µM (active) | 4.9 µM (active) |  | 
CO[C@@H]1[C@@H](O[C@@H]2O[C@H](C)[C@@H](O[C@H]3C[C@@](C)(O)[C@@H](O)[C@H](C)O3)[C@H](N(C)C)[C@H]2O)[C@@H](CC=O)C[C@@H](C)[C@@H](O[C@@H]2CC[C@H](N(C)C)[C@@H](C)O2)/C=C/C=C/C[C@@H](C)OC(=O)C[C@H]1OC(C)=O | inactive | inactive | inactive | inactive | inactive | 
CCC(=O)O[C@@H]1C[C@H]2CC[C@]1(C)C2(C)C | inactive | inactive | inactive | inactive | inactive | inactive
O=[N+]([O-])c1cccc(I)c1 | inactive | inactive | inactive | 31.6 µM (active) | inactive | inactive
O=C(C1CCCCC1)N1CC(=O)N2CCCc3ccccc3C2C1 (centres undefined) | inactive | 4.9 µM (active) | 13.8 µM (active) | inactive | inactive | 
O=C(Nc1ccc2c(c1)Cc1ccccc1-2)C(F)(F)F | inactive | 17.8 µM (active) | 5.03 µM (active) | 3.56 µM (active) | inactive | inactive
CO[C@@H]1COCC[C@@H]1N[C@@H]1CC[C@@](C(=O)N2CCc3ncc(C(F)(F)F)cc3C2)(C(C)C)C1 | 35.4 µM (active) | inactive | inactive | inactive | inactive | 
O=C(O)c1ccc(O)c(O)c1 | inactive | 79.6 µM (active) | 35.5 µM (active) | 31.7 µM (active) | inactive | inactive
CCN(CC)CC(=O)OCC(=O)[C@@]1(O)CC[C@H]2[C@@H]3CCC4=CC(=O)CC[C@]4(C)[C@H]3[C@@H](O)C[C@@]21C | inactive | inactive | inactive | inactive | inactive | 

Source: PubChem BioAssay (Tox21)
